Test results as given in the supplement of paper PMC10849652.
Of roughly 8,800 targets only a part is listed; those with a hit were picked by preference. About 0.5% of all pairs of compound and target were hits.

What was measured:
Test in all cases: log2 fold change, soluble protein after heating vs DMSO (PISA); higher = thermal stabilisation; K562 lysate, 10 uM; active = over 0.2 and 3.5 SD of the protein, either way, in both replicates (recomputed)
erlotinib = compound: C#Cc1cccc(Nc2ncnc3cc(OCCOC)c(OCCOC)cc23)c1 [erlotinib]
In short: (§1)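 The values are log-two fold changes in thermal stability compared with solvent controls and come from duplicates. They were obtained by TMTpro 16plex LC-MS/MS, with channel sums equalised, on the supernatant after 21,000xg for 90 min. That supernatant came from crude K562 extract at 1 mg/mL protein treated with 10 μM compound for 30 min, heated for 3 min across 48°C-58°C, pooled and brought to 0.5% NP-40 at 4°C.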

[1] = compound: C/C(=N\NC(=O)C1=CC(=CC=C1)S(=O)(=O)N2CCOCC2)/C3=C(C=CC(=C3)Cl)O
In short: as §1

[2] = compound: C1=CC(=CC=C1C2=NC3=C(N2)C=C(C=C3)C(=O)N)OC4=CC=C(C=C4)Cl
In short: as §1

[3] = compound: C1=CC2=C(C=CC(=C2)/C=C\3/C(=O)NC(=NCC4=CC=CS4)S3)N=C1
In short: as §1

[4] = compound: C1=CC2=NC=CN=C2C=C1/C=C/3\C(=O)NC(=O)S3
In short: as §1

[5] = compound: C1=CC=C(C=C1)C2=NC(=C(N2)C3=CC=NC=C3)C4=CC(=C(C=C4)Cl)O
In short: as §1

[6] = compound: C1=CC=C2C(=C1)C3=NNC4=CC=CC(=C43)C2=O
In short: as §1

[7] = compound: C1CCN(C1)C(=O)NC2=CC=CC(=C2)NC3=NC=C(C(=N3)NCCC4=CN=CN4)Br
In short: as §1

[8] = compound: C1CN(CCC1(CC2=CC=C(C=C2)Cl)N)C3=NC=NC4=C3C=CN4
In short: as §1

IRAK-1-4 Inhibitor I = compound: C1COCCN1CCN2C3=CC=CC=C3N=C2NC(=O)C4=CC(=CC=C4)[N+](=O)[O-] [IRAK-1-4 Inhibitor I]
In short: as §1

ibrutinib = compound: C=CC(=O)N1CCC[C@@H](n2nc(-c3ccc(Oc4ccccc4)cc3)c3c(N)ncnc32)C1 [ibrutinib]
In short: as §1

[9] = compound: CC(=O)c1cnc2ccc(-c3cc(Cl)c(O)c(Cl)c3)nc2c1N[C@H]1CC[C@H](CN(C)C)CC1
In short: as §1

ralimetinib = compound: CC(C)(C)Cn1c(N)nc2ccc(-c3[nH]c(C(C)(C)C)nc3-c3ccc(F)cc3)nc21 [ralimetinib]
In short: as §1

[10] = compound: CC(C)(O)CC(=O)NCCn1ccc2ncnc(Nc3ccc(Oc4cccc(C(F)(F)F)c4)c(Cl)c3)c21
In short: as §1

[11] = compound: CC(C)C1=C2N=C(C=C(N2N=C1)NCC3=CC=CC=C3)NCCCCCCN
In short: as §1

[12] = compound: CC1=C(C(CC(=O)N1)C2=CC=C(C=C2)C(F)(F)F)C(=O)NC3=C(C=C4C(=C3)C=NN4)F
In short: as §1

[13] = compound: CC1=C(C2=C(C=C1)C(=O)C3=CC=CC=C3N2CCCN)C
In short: as §1

[14] = compound: CC1=C(C=C(C=C1)NC(=O)C2=CC(=CC=C2)C(C)(C)C#N)NC3=CC4=C(C=C3)N=CN(C4=O)C
In short: as §1

[15] = compound: CC1=C(C=C(C=C1)NC(=O)C2=CC(=CC=C2)N(C)C)NC(=O)C3=CC=C(C=C3)O
In short: as §1

[16] = compound: CC1=CC=C(C=C1)SC2=C3C=C(SC3=CN=C2)C(=O)N
In short: as §1

Measured: log2 fold change

NOSTRIN (UniProt Q8IVI9)
Chain of UniProt Q8IVI9 (Q8IVI9 whole entry, looked up): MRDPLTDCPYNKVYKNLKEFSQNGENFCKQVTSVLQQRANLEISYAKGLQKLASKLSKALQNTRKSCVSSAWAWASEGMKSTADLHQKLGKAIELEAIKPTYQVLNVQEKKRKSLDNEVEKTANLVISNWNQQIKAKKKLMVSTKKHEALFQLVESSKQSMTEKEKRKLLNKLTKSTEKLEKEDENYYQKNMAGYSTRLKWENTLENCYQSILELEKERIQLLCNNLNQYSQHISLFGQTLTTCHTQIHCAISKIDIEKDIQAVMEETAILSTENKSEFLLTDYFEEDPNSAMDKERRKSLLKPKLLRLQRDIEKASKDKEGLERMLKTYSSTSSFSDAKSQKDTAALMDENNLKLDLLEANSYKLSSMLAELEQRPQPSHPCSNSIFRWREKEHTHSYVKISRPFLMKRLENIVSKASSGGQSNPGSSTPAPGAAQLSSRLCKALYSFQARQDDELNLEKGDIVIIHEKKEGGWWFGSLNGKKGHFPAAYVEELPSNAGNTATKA
inactive: erlotinib -0.031 | [1] 0.032 | [2] 0.132 | [3] 0.072 | [4] -0.008 | [5] -0.013 | [6] 0.07 | [7] -0.055 | [8] -0.065 | IRAK-1-4 Inhibitor I 0.001 | ibrutinib 0.025 | [9] -0.009 | ralimetinib 0.012 | [10] -0.041 | [11] -0.125 | [12] -0.032 | [13] -0.039 | [14] -0.019 | [15] 0.088 | [16] 0.012

MSH3 (UniProt P20585)
Chain of UniProt P20585 (P20585 whole entry, looked up): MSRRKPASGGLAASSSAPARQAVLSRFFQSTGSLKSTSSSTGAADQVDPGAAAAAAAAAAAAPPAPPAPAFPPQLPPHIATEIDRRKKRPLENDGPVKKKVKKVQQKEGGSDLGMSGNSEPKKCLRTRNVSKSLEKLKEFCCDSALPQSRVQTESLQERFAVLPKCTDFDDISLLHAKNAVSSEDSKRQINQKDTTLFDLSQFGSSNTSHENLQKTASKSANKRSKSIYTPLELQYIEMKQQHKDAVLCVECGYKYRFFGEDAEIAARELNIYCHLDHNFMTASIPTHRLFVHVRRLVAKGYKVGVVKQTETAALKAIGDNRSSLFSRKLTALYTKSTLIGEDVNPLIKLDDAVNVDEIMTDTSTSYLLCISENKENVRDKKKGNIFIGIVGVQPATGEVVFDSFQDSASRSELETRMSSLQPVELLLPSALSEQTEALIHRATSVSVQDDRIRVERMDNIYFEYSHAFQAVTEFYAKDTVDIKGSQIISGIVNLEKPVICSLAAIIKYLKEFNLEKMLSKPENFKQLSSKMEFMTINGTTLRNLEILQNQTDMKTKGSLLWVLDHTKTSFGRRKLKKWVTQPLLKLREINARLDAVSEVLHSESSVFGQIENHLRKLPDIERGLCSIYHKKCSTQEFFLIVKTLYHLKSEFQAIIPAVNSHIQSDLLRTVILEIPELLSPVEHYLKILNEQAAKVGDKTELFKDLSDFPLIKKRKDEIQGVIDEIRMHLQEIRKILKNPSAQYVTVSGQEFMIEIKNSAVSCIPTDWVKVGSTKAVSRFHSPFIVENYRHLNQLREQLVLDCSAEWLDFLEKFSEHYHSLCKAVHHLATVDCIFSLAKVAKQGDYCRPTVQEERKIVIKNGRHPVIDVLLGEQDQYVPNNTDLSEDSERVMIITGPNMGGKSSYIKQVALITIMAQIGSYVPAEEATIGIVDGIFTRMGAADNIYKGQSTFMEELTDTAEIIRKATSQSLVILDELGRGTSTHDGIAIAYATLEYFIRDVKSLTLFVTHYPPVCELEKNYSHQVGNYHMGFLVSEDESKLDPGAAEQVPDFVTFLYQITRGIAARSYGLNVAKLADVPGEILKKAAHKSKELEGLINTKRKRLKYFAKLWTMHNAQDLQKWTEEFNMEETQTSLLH
inactive: erlotinib -0.046 | [1] -0.021 | [2] 0.042 | [3] 0.011 | [4] -0.025 | [5] 0.007 | [6] -0.026 | [7] -0.038 | [8] 0.058 | IRAK-1-4 Inhibitor I 0.004 | ibrutinib 0 | [9] -0.017 | ralimetinib 0.024 | [10] -0.037 | [11] -0.039 | [12] 0.023 | [13] -0.025 | [14] -0.018 | [15] -0.007 | [16] -0.005

PARP14 (UniProt Q460N5)
Chain of UniProt Q460N5 (Q460N5 whole entry, looked up): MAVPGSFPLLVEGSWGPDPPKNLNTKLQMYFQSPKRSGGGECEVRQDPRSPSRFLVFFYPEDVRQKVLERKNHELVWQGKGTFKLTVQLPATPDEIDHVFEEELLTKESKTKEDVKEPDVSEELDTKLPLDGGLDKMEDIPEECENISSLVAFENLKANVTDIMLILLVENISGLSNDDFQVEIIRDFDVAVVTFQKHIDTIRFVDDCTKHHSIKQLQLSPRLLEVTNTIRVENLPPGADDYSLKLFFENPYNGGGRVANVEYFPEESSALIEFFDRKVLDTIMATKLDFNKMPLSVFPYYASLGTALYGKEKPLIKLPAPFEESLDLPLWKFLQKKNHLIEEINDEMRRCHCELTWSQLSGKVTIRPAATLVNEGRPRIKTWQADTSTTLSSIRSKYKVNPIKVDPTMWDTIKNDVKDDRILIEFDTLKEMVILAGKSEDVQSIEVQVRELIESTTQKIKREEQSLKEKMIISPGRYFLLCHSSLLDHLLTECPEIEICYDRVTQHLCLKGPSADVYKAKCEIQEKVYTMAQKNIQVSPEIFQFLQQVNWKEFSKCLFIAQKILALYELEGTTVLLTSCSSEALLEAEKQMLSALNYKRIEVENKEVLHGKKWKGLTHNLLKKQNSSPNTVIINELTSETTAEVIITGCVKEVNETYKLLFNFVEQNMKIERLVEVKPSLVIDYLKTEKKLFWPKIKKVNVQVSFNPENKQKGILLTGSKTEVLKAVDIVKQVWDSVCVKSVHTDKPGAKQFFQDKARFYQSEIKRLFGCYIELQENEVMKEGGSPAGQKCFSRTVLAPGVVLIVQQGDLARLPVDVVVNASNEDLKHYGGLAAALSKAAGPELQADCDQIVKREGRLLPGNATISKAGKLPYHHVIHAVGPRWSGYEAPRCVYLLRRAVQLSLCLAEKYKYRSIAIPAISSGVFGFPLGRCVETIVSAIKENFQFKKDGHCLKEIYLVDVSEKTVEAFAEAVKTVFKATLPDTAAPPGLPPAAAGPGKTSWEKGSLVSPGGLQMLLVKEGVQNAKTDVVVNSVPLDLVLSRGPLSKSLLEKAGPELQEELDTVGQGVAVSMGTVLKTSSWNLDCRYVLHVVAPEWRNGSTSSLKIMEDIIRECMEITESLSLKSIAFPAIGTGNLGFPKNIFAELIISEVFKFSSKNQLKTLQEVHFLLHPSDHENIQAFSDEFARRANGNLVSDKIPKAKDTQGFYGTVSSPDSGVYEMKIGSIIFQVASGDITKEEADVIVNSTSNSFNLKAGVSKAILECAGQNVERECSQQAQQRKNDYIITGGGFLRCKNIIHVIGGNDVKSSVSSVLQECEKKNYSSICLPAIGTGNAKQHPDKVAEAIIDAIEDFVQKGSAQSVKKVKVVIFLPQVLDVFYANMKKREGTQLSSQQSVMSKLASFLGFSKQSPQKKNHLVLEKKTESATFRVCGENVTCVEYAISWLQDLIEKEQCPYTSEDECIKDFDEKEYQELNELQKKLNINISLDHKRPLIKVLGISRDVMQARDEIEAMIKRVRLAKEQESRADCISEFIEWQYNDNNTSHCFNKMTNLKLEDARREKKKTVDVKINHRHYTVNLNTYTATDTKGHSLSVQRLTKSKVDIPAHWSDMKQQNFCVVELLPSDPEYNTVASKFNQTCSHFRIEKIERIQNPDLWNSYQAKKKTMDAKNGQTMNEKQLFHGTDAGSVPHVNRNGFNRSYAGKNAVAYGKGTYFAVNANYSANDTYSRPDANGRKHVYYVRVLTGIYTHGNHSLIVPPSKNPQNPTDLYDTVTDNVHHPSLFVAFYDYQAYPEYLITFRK
inactive: erlotinib 0.06 | [1] -0.037 | [2] 0.012 | [3] -0.032 | [4] 0.081 | [5] 0.005 | [6] -0.166 | [7] -0.025 | [8] 0.062 | IRAK-1-4 Inhibitor I -0.095 | ibrutinib 0.029 | [9] -0.051 | ralimetinib -0.03 | [10] 0.015 | [11] 0.074 | [12] 0.049 | [13] 0.011 | [14] -0.007 | [15] 0.002 | [16] -0.135

NUDT4 isoform 2 (UniProt Q9NZJ9)
Chain of UniProt Q9NZJ9 (Q9NZJ9 whole entry, looked up): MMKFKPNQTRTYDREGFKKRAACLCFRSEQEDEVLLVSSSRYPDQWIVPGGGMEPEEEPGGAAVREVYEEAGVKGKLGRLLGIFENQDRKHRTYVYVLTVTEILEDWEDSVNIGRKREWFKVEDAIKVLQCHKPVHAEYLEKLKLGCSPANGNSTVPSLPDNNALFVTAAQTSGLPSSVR
inactive: erlotinib 0.023 | [1] 0.015 | [2] 0.05 | [3] -0.048 | [4] 0.015 | [5] -0.007 | [6] -0.005 | [7] -0.069 | [8] 0.032 | IRAK-1-4 Inhibitor I -0.006 | ibrutinib -0.006 | [9] 0.002 | ralimetinib 0.035 | [10] -0.044 | [11] -0.006 | [12] 0.016 | [13] -0.054 | [14] 0.034 | [15] 0.024 | [16] -0.024

NCOR1 (UniProt O75376)
inactive: erlotinib 0.011 | [1] -0.05 | [2] 0.081 | [3] 0.004 | [4] -0.014 | [5] -0.041 | [6] -0.001 | [7] 0.009 | [8] 0.019 | IRAK-1-4 Inhibitor I 0.022 | ibrutinib 0.002 | [9] 0.015 | ralimetinib 0.021 | [10] -0.033 | [11] 0.014 | [12] 0.026 | [13] -0.026 | [14] 0 | [15] -0.006 | [16] -0.005

NSA2 (UniProt O95478)
inactive: erlotinib -0.015 | [1] -0.15 | [2] 0.009 | [3] -0.102 | [4] -0.05 | [5] -0.002 | [6] -0.016 | [7] 0.157 | [8] 0.109 | IRAK-1-4 Inhibitor I -0.006 | ibrutinib 0.154 | [9] 0.068 | ralimetinib 0.012 | [10] 0.082 | [11] 0.01 | [12] -0.043 | [13] 0.223 | [15] -0.155 | [16] -0.027

NSL1 (UniProt Q96IY1)
Chain of UniProt Q96IY1 (Q96IY1 whole entry, looked up): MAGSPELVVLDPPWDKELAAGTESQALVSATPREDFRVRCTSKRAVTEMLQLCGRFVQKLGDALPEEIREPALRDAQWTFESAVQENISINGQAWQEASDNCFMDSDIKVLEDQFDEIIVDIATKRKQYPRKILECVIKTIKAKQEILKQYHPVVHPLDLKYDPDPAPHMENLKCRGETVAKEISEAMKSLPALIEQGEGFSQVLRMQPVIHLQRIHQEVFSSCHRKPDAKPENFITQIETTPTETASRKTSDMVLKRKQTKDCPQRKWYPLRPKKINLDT
inactive: erlotinib 0.01 | [1] -0.004 | [2] 0.015 | [3] -0.001 | [4] -0.002 | [5] 0.01 | [6] 0.077 | [7] 0.001 | [8] -0.015 | IRAK-1-4 Inhibitor I 0.026 | ibrutinib -0.019 | [9] -0.002 | ralimetinib 0.003 | [10] -0.052 | [11] 0.011 | [12] -0.066 | [13] 0.023 | [14] 0.009 | [15] 0.008 | [16] 0.036

NAA35 (UniProt Q5VZE5)
inactive: erlotinib 0.017 | [1] 0.054 | [2] -0.023 | [3] 0.115 | [4] 0.021 | [5] 0.01 | [6] -0.002 | [7] -0.026 | [8] -0.025 | IRAK-1-4 Inhibitor I 0.013 | ibrutinib -0.005 | [9] -0.017 | ralimetinib 0.006 | [10] 0.042 | [11] -0.01 | [12] -0.008 | [13] -0.004 | [14] -0.006 | [15] 0.017 | [16] -0.02

NPLOC4 isoform 2 (UniProt Q8TAT6)
inactive: erlotinib -0.022 | [1] 0.032 | [2] -0.004 | [3] 0.001 | [4] -0.012 | [5] 0.011 | [6] -0.016 | [7] -0.012 | [8] 0.007 | IRAK-1-4 Inhibitor I 0.001 | ibrutinib -0.016 | [9] -0.015 | ralimetinib -0.01 | [10] -0.003 | [11] 0.027 | [12] -0.005 | [13] -0.009 | [14] 0.062 | [15] 0.018 | [16] -0.015

PAIP2 (UniProt Q9BPZ3)
Chain of UniProt Q9BPZ3 (Q9BPZ3 whole entry, looked up): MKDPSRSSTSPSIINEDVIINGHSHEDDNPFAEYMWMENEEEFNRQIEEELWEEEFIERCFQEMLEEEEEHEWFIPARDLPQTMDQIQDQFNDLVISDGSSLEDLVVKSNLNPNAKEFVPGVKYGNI
inactive: erlotinib 0.044 | [1] 0.041 | [2] -0.016 | [3] -0.01 | [4] 0.004 | [5] -0.054 | [6] -0.053 | [7] -0.044 | [8] 0.022 | IRAK-1-4 Inhibitor I 0.017 | ibrutinib 0.145 | [9] 0.012 | ralimetinib -0.05 | [10] -0.006 | [11] 0.006 | [12] 0.015 | [13] 0.028 | [14] 0.01 | [15] -0.003 | [16] -0.008

NFATC2IP (UniProt Q8NCF5)
Chain of UniProt Q8NCF5 (Q8NCF5 whole entry, looked up): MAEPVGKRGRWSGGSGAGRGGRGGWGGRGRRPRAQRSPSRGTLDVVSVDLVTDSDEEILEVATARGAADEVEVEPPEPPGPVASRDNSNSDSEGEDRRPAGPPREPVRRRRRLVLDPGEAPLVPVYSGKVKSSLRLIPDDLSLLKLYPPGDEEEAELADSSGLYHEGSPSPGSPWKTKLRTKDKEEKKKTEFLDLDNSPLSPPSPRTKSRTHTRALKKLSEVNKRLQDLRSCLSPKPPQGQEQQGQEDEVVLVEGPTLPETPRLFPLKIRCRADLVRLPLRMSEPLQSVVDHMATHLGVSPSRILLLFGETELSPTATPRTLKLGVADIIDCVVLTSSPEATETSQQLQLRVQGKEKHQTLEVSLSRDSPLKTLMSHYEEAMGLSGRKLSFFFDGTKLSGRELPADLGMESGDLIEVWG
inactive: erlotinib 0.001 | [1] 0.026 | [2] -0.036 | [3] 0.006 | [4] 0.016 | [5] 0.031 | [6] -0.071 | [7] 0.013 | [8] -0.016 | IRAK-1-4 Inhibitor I -0.009 | ibrutinib 0.015 | [9] -0.037 | ralimetinib 0 | [10] -0.052 | [11] 0.01 | [12] -0.021 | [13] -0.019 | [14] -0.047 | [15] 0.013 | [16] 0.011

MRPS12 (UniProt O15235)
inactive: erlotinib -0.015 | [1] -0.058 | [2] 0 | [3] -0.044 | [4] -0.016 | [5] 0.019 | [6] -0.251 | [7] -0.004 | [8] -0.127 | IRAK-1-4 Inhibitor I 0.043 | ibrutinib -0.003 | [9] -0.008 | ralimetinib 0.011 | [10] -0.067 | [11] 0.007 | [12] -0.004 | [13] -0.138 | [14] 0.003 | [15] -0.028 | [16] -0.02

MYCBP (UniProt Q99417)
Chain of UniProt Q99417 (Q99417 whole entry, looked up): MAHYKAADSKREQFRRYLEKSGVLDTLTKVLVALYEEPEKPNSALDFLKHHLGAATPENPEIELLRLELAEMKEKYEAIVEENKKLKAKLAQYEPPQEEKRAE
inactive: erlotinib 0.007 | [1] -0.001 | [2] 0.011 | [3] 0.007 | [4] 0 | [5] 0.019 | [6] 0 | [7] 0.024 | [8] 0.076 | IRAK-1-4 Inhibitor I 0.04 | ibrutinib 0.188 | [9] -0.009 | ralimetinib 0.021 | [10] -0.04 | [11] 0.002 | [12] -0.007 | [13] -0.017 | [14] 0.032 | [15] -0.002 | [16] -0.009

NTPCR (UniProt Q9BSD7)
Chain of UniProt Q9BSD7 (Q9BSD7 whole entry, looked up): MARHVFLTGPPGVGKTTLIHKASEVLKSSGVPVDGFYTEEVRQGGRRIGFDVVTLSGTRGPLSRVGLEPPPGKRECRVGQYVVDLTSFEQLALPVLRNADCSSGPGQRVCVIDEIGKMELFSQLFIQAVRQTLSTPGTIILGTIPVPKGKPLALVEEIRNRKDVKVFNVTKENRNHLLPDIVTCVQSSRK
inactive: erlotinib 0.015 | [1] -0.263 | [2] -0.007 | [3] 0.065 | [4] 0.031 | [5] 0.018 | [6] -0.045 | [7] 0.025 | [8] 0.046 | IRAK-1-4 Inhibitor I -0.011 | ibrutinib -0.004 | [9] 0.002 | ralimetinib 0.014 | [10] 0 | [11] 0.022 | [12] 0.018 | [13] 0.014 | [14] -0.002 | [15] 0.066 | [16] -0.001

NPM3 (UniProt O75607)
Chain of UniProt O75607 (O75607 whole entry, looked up): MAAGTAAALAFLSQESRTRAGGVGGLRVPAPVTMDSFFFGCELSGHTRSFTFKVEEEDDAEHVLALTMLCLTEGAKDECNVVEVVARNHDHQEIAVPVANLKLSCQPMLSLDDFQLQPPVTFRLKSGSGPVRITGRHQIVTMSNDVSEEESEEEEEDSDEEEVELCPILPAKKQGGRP
inactive: erlotinib 0.023 | [1] -0.047 | [2] 0.034 | [3] 0.019 | [4] -0.059 | [5] -0.013 | [6] 0.025 | [7] -0.004 | [8] 0.053 | IRAK-1-4 Inhibitor I -0.028 | ibrutinib 0.038 | [9] 0.03 | ralimetinib 0.029 | [10] -0.077 | [11] 0.018 | [12] 0.048 | [13] -0.03 | [14] 0.069 | [15] 0.018 | [16] -0.037
